According to PubChem BioAssay (Tox21):
Activity calls are given as the source filed them. The call rests on the fitted dose curve; in most records, active means well fitted curve in the direction sought with a large enough effect in the repeat runs; inconclusive means weak or mixed curves; inactive means flat fitted curve, though single readings scatter.

Tests used:
[1] = qHTS assay to test for compound auto fluorescence at 535 nm (green) in HEK293 cells (AID 720680)
[2] = qHTS assay to test for compound auto fluorescence at 460 nm (blue) in HEK293 cell free culture (AID 720681)
In short: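 Test compounds were pinned into cell-free culture medium (DMEM with 10% FBS) and fluorescence was read directly at Ex/Em 405/460 nm. Signals were expressed as fluorescence equivalents of triamterene, with DMSO vehicle as control.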

[3] = qHTS assay to test for compound auto fluorescence at 535 nm (green) in HEK293 cell free culture (AID 720682)
In short: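 Cell-free medium (DMEM, 10% FBS) receives compound or DMSO by pintool. Plate read directly at Ex 485/Em 535 nm. Signal converted to fluorescein equivalency.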

[4] = qHTS assay to test for compound auto fluorescence at 590 nm (red) in HEK293 cell free culture (AID 720683)
In short: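 Tox21 10K library compounds were pinned into cell-free DMEM with 10% FBS and fluorescence was read at excitation 540 nm. Activity is expressed as Rose Bengal sodium equivalency.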

[5] = qHTS assay to test for compound auto fluorescence at 590 nm (red) in HepG2 cell free culture (AID 720684)
In short: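 Red fluorescence (540 nm excitation, 590 nm emission) was measured after compound transfer into cell-free MEM supplemented with 10% FBS. Values are equivalencies against Rose Bengal sodium.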

[6] = qHTS assay to test for compound auto fluorescence at 460 nm (blue) in HepG2 cell free culture (AID 720685)
In short: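 Compound (23 nL) or DMSO pinned into cell-free MEM with 10% FBS; blue fluorescence read at 405/460 nm excitation/emission, expressed as auto-fluorescence equivalency to triamterene.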

[7] = qHTS assay to test for compound auto fluorescence at 535 nm (green) in HepG2 cell free culture (AID 720686)
[8] = qHTS assay to test for compound auto fluorescence at 460 nm (blue) in HepG2 cells (AID 720687)
In short: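 Cells (2,000/well in MEM with 10% FBS) attached overnight at 37 C, then were exposed to compound or DMSO for 1 hr at 37 C, 5% CO2. Fluorescence read at Ex/Em 405/460 nm, expressed as triamterene-equivalent signal.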

Measured: Potency

CC(=C\c1ccccc1)/C=C1/SC(=S)N(CC(=O)O)C1=O
inactive: all assays above

CC[C@@H]1/C=C(\C)C[C@H](C)C[C@H](OC)[C@H]2O[C@@](O)(C(=O)C(=O)N3CCCC[C@H]3C(=O)O[C@H](/C(C)=C/[C@@H]3CC[C@@H](Cl)[C@H](OC)C3)[C@H](C)[C@@H](O)CC1=O)[C@H](C)C[C@@H]2OC
inactive: all assays above

C=C1C(=O)O[C@H]2[C@H]1CC/C(C)=C\CC[C@@]1(C)O[C@@H]21
inactive: all assays above

CC(C)[C@@H]1CC[C@@H](C)C[C@H]1OC(=O)c1ccccc1O
inactive: all assays above

CCCCCCCCCCCCCCCC(=O)OC[C@@H](NC(=O)C(Cl)Cl)[C@H](O)c1ccc([N+](=O)[O-])cc1
inactive: all assays above

CO[C@H]1C[C@@H]2CC[C@@H](C)[C@@](O)(O2)C(=O)C(=O)N2CCCC[C@H]2C(=O)O[C@H]([C@H](C)C[C@@H]2CC[C@@H](OC(=O)C(C)(CO)CO)[C@H](OC)C2)CC(=O)[C@H](C)/C=C(\C)[C@@H](O)[C@@H](OC)C(=O)[C@H](C)C[C@H](C)/C=C/C=C/C=C/1C
inactive: all assays above

COc1ccc2c(c1)OC(C)(C)C(c1ccccc1)C2c1ccc(OCCN2CCCC2)cc1 (stereo unspecified)
inactive: all assays above

CC(=O)O[C@H]1C[C@@H]2CC[C@@H]3[C@H](CC[C@@]4(C)[C@H]3C[C@H](N3CC[N+](C)(C)CC3)[C@@H]4OC(C)=O)[C@@]2(C)C[C@@H]1N1CC[N+](C)(C)CC1
inactive: all assays above

N=C(N)c1ccc(OCCCOc2ccc(C(=N)N)cc2Br)c(Br)c1
inactive: all assays above

CCC(Oc1ccccc1)C(=O)N[C@@H]1C(=O)N2[C@@H]1SC(C)(C)[C@@H]2C(=O)O (stereo partly specified)
inactive: all assays above

NC(=S)N=Nc1ccc(NN=C(N)N)cc1
inactive: all assays above

CC(NNC(=O)c1ccccc1)c1ccccc1 (stereo unspecified)
inactive: all assays above

C#C[C@]1(O)CC[C@H]2[C@@H]3CCC4=CCCC[C@@H]4[C@H]3C(=C)C[C@@]21CC
inactive: all assays above

O=[N+]([O-])c1ccc(Oc2ccc(N=C=S)cc2)cc1
inactive: all assays above

CCC[C@@H]1C[C@@H](C(=O)N[C@@H]([C@H]2O[C@H](SC)[C@H](O)[C@@H](O)[C@H]2O)[C@H](C)Cl)N(C)C1
inactive: all assays above

O=S(O)CNc1ccc(S(=O)(=O)c2ccc(NCS(=O)O)cc2)cc1
inactive: all assays above

CC(CCc1ccc(O)cc1)NCC(O)c1ccc(O)cc1 (stereo unspecified)
inactive: all assays above

O=P(O)(O)OC[C@H]1O[C@](O)(COP(=O)(O)O)[C@@H](O)[C@@H]1O
inactive: all assays above

Cn1nnnc1SCC1=C(C(=O)O)N2C(=O)[C@@H](NC(=O)[C@H](OC=O)c3ccccc3)[C@H]2SC1
inactive: all assays above

CC(CC(c1ccccc1)c1ccccc1)NC(C)(C)C (stereo unspecified)
inactive: all assays above

CCC(=O)OCC(=O)[C@@]1(OC(=O)CC)[C@@H](C)C[C@H]2[C@@H]3CCC4=CC(=O)C=C[C@]4(C)[C@@]3(F)[C@@H](O)C[C@@]21C
inactive: all assays above

CCCCCCCCCCCCCCCCCC(=O)OCC(C)O (stereo unspecified)
inactive: all assays above

CCC(=O)c1ccc2c(c1)N(CCCN1CCN(CCO)CC1)c1ccccc1S2
inactive: all assays above

CC(C)[C@@H](C)/C=C/[C@@H](C)[C@H]1CC[C@H]2/C(=C/C=C3\C[C@@H](O)CC[C@@H]3C)CCC[C@]12C
inactive: all assays above

Cc1c(Cl)cccc1Nc1ncccc1C(=O)O
inactive: all assays above

CO[C@H]1C[C@H](O[C@H]2[C@H](C)O[C@@H](O[C@@H]3/C(C)=C/C[C@@H]4C[C@@H](C[C@]5(C=C[C@H](C)[C@@H](C6CCCCC6)O5)O4)OC(=O)[C@@H]4C=C(C)[C@@H](O)[C@H]5OC/C(=C\C=C\[C@@H]3C)[C@]54O)C[C@@H]2OC)O[C@@H](C)[C@@H]1O
inactive: all assays above

COc1cc([C@@H]2c3cc4c(cc3C(O[C@@H]3O[C@@H]5CO[C@@H](C)O[C@H]5[C@H](O)[C@H]3O)C3COC(=O)[C@@H]32)OCO4)cc(OC)c1OP(=O)(O)O (stereo partly specified)
inactive: all assays above

NC(N)=NCC1COc2ccccc2O1 (stereo unspecified)
inactive: all assays above

CCC(=O)O[C@H]1CC[C@H]2[C@@H]3CCc4cc(O)ccc4[C@H]3CC[C@]12C
inactive: all assays above

CC(C)CCCC(C)NC(C)C (stereo unspecified)
inactive: all assays above

CN(C)C=Nc1c(I)cc(I)c(CCC(=O)O)c1I
inactive: all assays above

C=C(NC(=O)C(=C)NC(=O)c1csc(C2=N[C@@H]3c4csc(n4)[C@H]4NC(=O)c5csc(n5)[C@H]([C@](C)(O)[C@@H](C)O)NC(=O)[C@H]5CSC(=N5)C(=CC)NC(=O)C([C@@H](C)O)NC(=O)c5csc(n5)[C@]3(CC2)NC(=O)[C@H](C)NC(=O)C(=C)NC(=O)[C@H](C)NC(=O)C([C@@H](C)CC)NC2C=Cc3c([C@H](C)O)cc(nc3C2O)C(=O)O[C@@H]4C)n1)C(N)=O (stereo partly specified)
inactive: all assays above

OC1OC[C@@H](O)[C@H](O)[C@@H]1O (stereo partly specified)
inactive: all assays above

CC1=C(C(=O)OCCN(Cc2ccccc2)c2ccccc2)C(c2cccc([N+](=O)[O-])c2)C(P2(=O)OCC(C)(C)CO2)=C(C)N1 (stereo unspecified)
inactive: all assays above

CN1CCC(CN2c3ccccc3Sc3ccccc32)C1 (stereo unspecified)
inactive: all assays above

C/C=C(/CC[C@@H](C)[C@H]1CC[C@H]2C3=CC[C@H]4[C@H](C)[C@@H](O)CC[C@]4(C)[C@H]3CC[C@]12C)C(C)C
inactive: all assays above

Cc1cccc(Nc2ncccc2C(=O)O)c1C
inactive: all assays above

CNC(C)CCC=C(C)C (stereo unspecified)
inactive: all assays above

CCCOc1cc(N)ccc1C(=O)OCCN(CC)CC
inactive: all assays above

COc1ccc(C[C@H](N)C(=O)N[C@H]2[C@@H](O)[C@H](n3cnc4c(N(C)C)ncnc43)O[C@@H]2CO)cc1
inactive: all assays above

C=C1C(=C/C=C2\CCC[C@]3(C)[C@@H]([C@H](C)CCCC(C)(C)O)CC[C@@H]23)C[C@@H](O)C[C@@H]1O
inactive: all assays above

CCCCC/C=C\C/C=C\C/C=C\CCCCC(=O)O
inactive: all assays above
